Compound activity as filed in PubChem.
Sampled rows, rich in hits. Any-hit rate of the full collection: about 1.1%.
Casp6 inh = inhibitors of human caspase-6; AID 686996; inhibition, % at 12.5 µM; purified caspase-6, Z-VEID-R110 cleavage fluorescence; actives 0.53% (n = 350,000); P55212;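 active = mean inhibition across replicates at least about 35%, with every replicate also reaching that limit, limit read from the data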;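 also: 0% = median of neutral control wells and 100% = no fluorescence left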
NSD2 HMT inh = blocks human histone methyltransferase NSD2; O96028; actives 0.54% (n = 310,000); inhibition, % at 12.5 µM; AID 743445; NSD2 peptide methylation, AlphaScreen, 120 min; in the data active = inhibition above about 50%
HDAC3 inh = human HDAC3 inhibition. O15379. recombinant HDAC3, fluorogenic peptide/trypsin coupled, fluorescence. inhibition, % at 8.3 µM. actives 0.15% (n = 320,000); in the data active = inhibition above about 26%, passing the limit was not always enough
Target sequence (O15379 whole entry, looked up): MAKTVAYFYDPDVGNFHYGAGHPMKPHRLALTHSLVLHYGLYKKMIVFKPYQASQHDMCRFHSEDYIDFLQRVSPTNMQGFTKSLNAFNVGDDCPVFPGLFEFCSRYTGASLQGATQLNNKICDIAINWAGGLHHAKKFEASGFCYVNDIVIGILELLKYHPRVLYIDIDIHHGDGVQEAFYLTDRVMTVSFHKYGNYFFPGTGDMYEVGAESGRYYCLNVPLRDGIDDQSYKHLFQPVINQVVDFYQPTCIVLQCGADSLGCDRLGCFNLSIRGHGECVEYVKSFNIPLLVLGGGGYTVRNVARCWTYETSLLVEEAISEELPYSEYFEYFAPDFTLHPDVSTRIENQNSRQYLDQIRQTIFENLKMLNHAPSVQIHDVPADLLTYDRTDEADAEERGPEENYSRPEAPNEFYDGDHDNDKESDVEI
N-glyco inh = N-linked glycosylation inhibition; D54 ERlucT glycosylation luciferase reporter, 24 h; percent of 100 nM tunicamycin response; reporter increase, % at 12.5 µM; actives 0.23% (n = 360,000); AID 588692;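 active = mean luciferase reporter signal, scaled so untreated is 0 and the glycosylation-blocking control 100, at or above a set limit in every replicate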;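 also: luciferase carries N-glycosylation sites so blocking glycosylation raises the light; 0% = median of neutral control wells and 100% = median of 100 nM tunicamycin wells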
Keap1-Nrf2 PPI = disrupts human Keap1 binding to Nrf2 peptide; Keap1 Kelch-Nrf2 peptide fluorescence polarization, 1536-well; inhibition, % at 9.4 µM; actives 0.15% (n = 340,000); in the data active = inhibition above about 12%;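 also: human Keap1 Kelch domain with fluorescein labeled Nrf2 9mer peptide probe; 0% = neutral control wells and 100% = peptide positive control; higher means more block of Keap1 binding to Nrf2 peptide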
C-LANA FP = KSHV C-LANA DNA binding inhibition | MBP-C-LANA/FAM-LBS DNA binding, fluorescence polarization | inhibition, % at 9 µM | actives 0.078% (n = 340,000);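 active = highest replicate inhibition at or above 60% at 9 µM, even if other replicates fall short; inactive = all replicates below 60% inhibition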;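 also: 0% = neutral control wells and 100% = 4 µM acridine orange control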
Keap1 TSA = binders of human Keap1 Kelch domain | shares compounds with Keap1-Nrf2 PPI | Keap1 Kelch thermal shift, delta Tm; hits give high values | max delta Tm, degrees C | actives 8% (n = 400) | AID 651823; in the data active = max delta Tm above about 0.48 degrees C
Dye-only ctr = dye artifact in Keap1 thermal shift counter-screen; shares compounds with Keap1-Nrf2 PPI; Sypro Orange dye-only thermal melt, no protein, delta Tm; top dose 26 µM; delta Tm, degrees C (no concentration beside the values); 140 tested, under 10 active;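 active = at highest dose tested, delta Tm positive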
AlphaScreen art = interferes with AlphaScreen signal, flagging NSD2 false positives | shares compounds with NSD2 HMT inh | AID 1053174 | AC35, µM (doses to about 10 µM), for the others: top-dose activity change, negative = signal loss | AlphaScreen artifact counterscreen, preloaded methylated H4 peptide | actives 9.4% (n = 1,500); call rule not given here
Numbers without * were called inactive; / = not tested or not shown.

SMILES	Casp6 inh	NSD2 HMT inh	HDAC3 inh	N-glyco inh	Keap1-Nrf2 PPI	C-LANA FP	others
O=C1NC(=O)N(CCC2=CCCCC2)C(=O)/C1=C\c1cccs1	37*	27	1	13	1	1
CCCN1[C@@H]2c3ccc(-c4ccccc4)c(=O)n3C[C@H]1[C@H](CO)[C@H]2C(=O)OC	2	/	/	/	/	/
CCc1cc(OC)c(CCN)cc1OC	-2	/	/	/	/	/
O=c1[nH]c(=S)n(-c2ccc(Cl)cc2)c(O)c1C=Nc1ccc(N2CCOCC2)cc1	/	-3	-1	2	0	2
CCOC(=O)c1sc(/N=C/c2c(O)n(-c3ccccc3)c(=O)[nH]c2=O)c(C#N)c1C	/	/	-2	0	-21	-1
O=C(Cc1cccnc1)N1CCCCN2[C@H](C1)[C@@H](c1ccc(/C=C/c3ccccc3)cc1)[C@@H]2CO	-6	/	/	/	/	/
CC[n+]1c(/C=C/C=C/c2ccc(N(C)C)cc2)sc2ccccc21	0	81*	1	28*	-9	-3	AlphaScreen art=3.7µM*
CN(C)C(CNC(=O)Cc1ccc(Br)cc1)c1ccccc1 (stereo unspecified)	-1	53*	-4	-1	1	2	AlphaScreen art=-7%
CCOP(=O)(OCC)C(O)c1cccc([N+](=O)[O-])c1 (stereo unspecified)	-2	13	2	-1	-6	0
CN1C[C@H](CO)C=C2c3cccc4[nH]cc(c34)C[C@H]21	6	/	-112	-3	9	17
CCn1cc(C=C2C(=O)NC(=O)NC2=O)c2ccccc21	0	-2	4	4	21*	29	Keap1 TSA=-0.08
COc1cccc(N2C(=O)/C(=C/c3ccc(C)o3)C(=O)NC2=S)c1	40*	19	7	0	-13	1
CCOP(=O)(OCC)c1ccc(OP(=O)(c2cccc([N+](=O)[O-])c2)c2cccc([N+](=O)[O-])c2)cc1	-2	-2	57*	3	1	1
COC(=O)[C@@H]1[C@@H](CO)[C@@H]2Cn3c(ccc(C4=CCCCC4)c3=O)[C@H]1N2CC1CCCC1	-2	/	/	/	/	/
COc1ccccc1/C=C1\C(=O)NC(=S)N(c2ccccc2)C1=O	/	5	3	1	1	0
CCN(CC)c1ccc(/C=C2/C(=O)NC(=O)N(Cc3ccco3)C2=O)cc1	/	45	5	4	-7	4
COc1ccc(N2C(=O)NC(=O)/C(=C/c3ccc([N+](=O)[O-])s3)C2=O)cc1	30	32	8	2	/	/
CC1=NCCc2c1[nH]c1cc(O)ccc21	-52	/	-67	-4	102*	168*	Keap1 TSA=-0.16;Dye-only ctr=-36
O=c1[nH]c(=O)n(C2CCCCC2)c(O)c1C=Nc1ccc(N2CCOCC2)cc1	3	-2	-6	1	-2	198*
COc1ccc2c3c([nH]c2c1)C(C)=NCC3	-3	/	-13	-6	-1	0
O=C(NC[C@H]1CC[C@H]2[C@H](CN2Cc2cccnc2)O1)C1CC1	1	/	/	/	/	/
O=C1NC(=S)N(c2ccccc2)C(=O)/C1=C/c1ccco1	95*	/	9	1	0	88*
c1ccc2c(c1)[IH]c1ccccc1-2	-1	/	/	54*	-4	0
COC(=O)[C@@H]1[C@@H](CO)[C@@H]2Cn3c(ccc(-c4cccc(OC)c4)c3=O)[C@H]1N2C(=O)c1ccccc1F	-3	/	/	/	/	/
O=C(O)C[C@@H]1CC[C@H]2NC[C@@H](O)COC[C@@H]2O1	9	/	/	/	/	/
SMILES	Casp6 inh	NSD2 HMT inh	HDAC3 inh	N-glyco inh	Keap1-Nrf2 PPI	C-LANA FP	others
COc1ccc(CN2C(=O)NC(=O)/C(=C/c3ccc([N+](=O)[O-])s3)C2=O)cc1	44*	36	3	4	-8	7
Cc1ccc(/C=C2\C(=O)NC(=S)N(c3ccc(F)cc3)C2=O)o1	41*	32	4	0	-10	2
O=C(CN1C(=O)CN=C(c2ccccc2)c2cc(Cl)ccc21)NC1CCCCC1	/	1	/	/	/	/
O=C(O)c1cc[c]([Hg][Cl])cc1	/	/	95*	-6	0	-2
O=C(Cc1ccccn1)N1CCCCN2[C@H](CO)[C@@H](c3ccc(-c4ccccc4)cc3)[C@@H]2C1	-1	/	/	/	/	/
CN1[C@@H]2Cn3c(cccc3=O)[C@H]1[C@@H](C(=O)NCC1CC1)[C@@H]2CO	0	/	/	/	/	/
COC(=O)[C@@H]1N[C@@H]2c3ccc(C4=CCCC4)c(=O)n3C[C@@H]2[C@H]1CO	0	/	/	/	/	/
COCCNC(=O)Cn1cc(/C=C2\C(=O)NC(=O)N(c3cccc(C)c3C)C2=O)c2ccccc21	2	6	2	5	20*	53	Keap1 TSA=-0.22;Dye-only ctr=-30
CCOC(=O)c1c(/N=C/c2c(O)n(-c3cccc(C)c3)c(=O)[nH]c2=O)sc2c1CCCC2	/	4	5	1	72*	9	Keap1 TSA=-0.08
CC1=C[C@@H]2c3cccc4[nH]cc(c34)C[C@H]2N(C)C1	-69	12	-10	0	14*	17	Keap1 TSA=0
CC[n+]1c(/C=C/N(C)c2ccccc2)sc2ccc(Cl)cc21	/	28	1	-1	0	-2
CCCCCCCSc1cc(OC)c(CCNC)cc1OC	/	69*	9	-8	-4	-1
CN(C)c1ccc(/C=C/C=C/c2sc3ccccc3[n+]2C)cc1	6	57*	0	21	-3	-3	AlphaScreen art=10µM*
COc1ccc(-n2c(CNCCc3ccc(C)cc3)nc3ccccc3c2=O)cc1	-4	2	14	1	36*	18	Keap1 TSA=-0.19;Dye-only ctr=-28
COc1ccc(N2C(=O)/C(=C/c3ccc(N(C)C)o3)C(=O)NC2=S)cc1	11	/	9	-6	-6	0
Cn1cc(C=C(C#N)C#N)c2ccccc21	-8	1	1	0	53*	56
COc1cccc(N2C(=O)NC(=O)/C(=C/c3ccc([N+](=O)[O-])s3)C2=O)c1	47*	28	3	2	-1	26
Cn1cccc1/C=C1\C(=O)NC(=O)N(CCC2=CCCCC2)C1=O	3	2	/	12	4	5
O=C(O)c1cccc2c1NC(C(=O)O)C1CC(Sc3ccccc3[N+](=O)[O-])C(Cl)C21 (stereo unspecified)	/	31	4	-1	31*	132*	Keap1 TSA=1*
CCCN1[C@@H]2Cn3c(ccc(-c4cccc(OC)c4)c3=O)[C@H]1[C@@H](C(=O)OC)[C@@H]2CO	0	/	/	/	/	/
N#Cc1ccc(Cn2cc(C=O)c3ccccc32)cc1	-4	-4	-6	-14	-1	-3
